In article PMC5540273 (PLoS ONE, 2017):
Where “and” joins values, the source holds several entries; their conditions need not be identical. Equal entries are not always repeated. Where two headings read alike, the source gives them in different places.

What was measured:
CHEK1 = details: concentration: 1 μM, replicates: in singlicate, n = 1
CHEK2 = details: concentration: 1 μM, replicates: in singlicate, n = 1
CIT = details: concentration: 1 μM, replicates: in singlicate, n = 1
CLK1 = details: concentration: 1 μM, replicates: in singlicate, n = 1
CLK2 = details: concentration: 1 μM, replicates: in singlicate, n = 1
CLK3 = details: concentration: 1 μM, replicates: in singlicate, n = 1
CLK4 = details: concentration: 1 μM, replicates: in singlicate, n = 1
CSF1R-autoinhibited = details: concentration: 1 μM, replicates: in singlicate, n = 1
CSF1R = details: concentration: 1 μM, replicates: in singlicate, n = 1
CSNK1A1L = details: concentration: 1 μM, replicates: in singlicate, n = 1
CSNK1A1 = details: concentration: 1 μM, replicates: in singlicate, n = 1
CSNK1D = details: concentration: 1 μM, replicates: in singlicate, n = 1
CSNK1E = details: concentration: 1 μM, replicates: in singlicate, n = 1
CSNK1G1 = details: concentration: 1 μM, replicates: in singlicate, n = 1
CSNK1G2 = details: concentration: 1 μM, replicates: in singlicate, n = 1
CSNK1G3 = details: concentration: 1 μM, replicates: in singlicate, n = 1
CSNK2A1 = details: n = 1
CSNK2A2 = details: n = 1
CSK = details: concentration: 1 μM, replicates: in singlicate, n = 1
CTK = test system: T1, CTK; details: concentration: 1 μM, replicates: in singlicate, n = 1
T1 construct: gene MATK

[1] = concentration: 1 μM, replicates: in singlicate, 1 µM
[2] = concentration: 1 μM, replicates: in singlicate
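Note: KINOMEscan kinase panel screen.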

Structure (SMILES): NCCNS(=O)(=O)c1ccc(-c2ccnc3[nH]ccc23)cc1 [GSK977617]
- %Inh (CHEK1; 1 µM): 8% and 21%
- %Inh (CHEK2; 1 µM): 72% and 63%
- %Inh (CIT; 1 µM): 65% and 48%
- %Inh (CLK1; 1 µM): 95.5% and 95.4%
- %Inh (CLK2; 1 µM): 94.8% and 95.5%
- %Inh (CLK3; 1 µM): 64% and 83%
- %Inh (CLK4; 1 µM): 97.7% and 96%
- %Inh (CSF1R-autoinhibited; 1 µM): 11% and 0%
- %Inh (CSF1R; 1 µM): 46% and 19%
- %Inh (CSNK1A1L; 1 µM): 76% and 61%
- %Inh (CSNK1A1; 1 µM): 88% and 93.1%
- %Inh (CSNK1D; 1 µM): 77% and 70%
- %Inh (CSNK1E; 1 µM): 85% and 86%
- %Inh (CSNK1G1; 1 µM): 20% and 0%
- %Inh (CSNK1G2; 1 µM): 58% and 24%
- %Inh (CSNK1G3; 1 µM): 51% and 59%
- %Inh (CSNK2A1; [1]): 72% and 56%
- %Inh (CSNK2A2; [1]): 63% and 56%

Structure (SMILES): CC(C)(CN)c1nc(-c2ccc(Cl)c(O)c2)c(-c2ccncc2)[nH]1.O=C(O)C(F)(F)F [SB-477794]
- %Inh (CHEK1; 1 µM): 20% and 10%
- %Inh (CHEK2; 1 µM): 41% and 59%
- %Inh (CIT; 1 µM): 100% and 99.4%
- %Inh (CLK1; 1 µM): 14% and 3%
- %Inh (CLK3; 1 µM): 1% and 11%
- %Inh (CLK4; 1 µM): 6% and 11%
- %Inh (CSF1R-autoinhibited; 1 µM): 12% and 52%
- %Inh (CSF1R; 1 µM): 50% and 43%
- %Inh (CSK; 1 µM): 44% and 28%
- %Inh (CSNK1A1L; 1 µM): 85% and 81%
- %Inh (CSNK1A1; 1 µM): 96.3% and 93.8%
- %Inh (CSNK1D; 1 µM): 97% and 96.6%
- %Inh (CSNK1G1; 1 µM): 0% and 5%
- %Inh (CSNK1G2; 1 µM): 0% and 7%
- %Inh (CSNK1G3; 1 µM): 22% and 14%
- %Inh (CSNK2A2; [1]): 11% and 0%

Structure (SMILES): O=c1cc(N2CCOCC2)nc2n(Cc3cccc(Cl)c3Cl)c(C3CC3)nn12 [GSK2358994]
- %Inh (CSNK2A1; 1 µM): 16%
- %Inh (CSNK2A2; 1 µM): 0%

Structure (SMILES): Cc1nnc(-c2ccc3occ(-c4ccc(C(C)O)cc4)c3c2)o1 (centres unmarked)
- %Inh (CHEK1): 13%
- %Inh (CHEK2): 15%
- %Inh (CIT): 11%
- %Inh (CLK1): 31%
- %Inh (CLK2): 2%
- %Inh (CLK3): 6%
- %Inh (CLK4): 33%
- %Inh (CSF1R-autoinhibited): 6%
- %Inh (CSF1R): 1%
- %Inh (CSK): 3%
- %Inh (CSNK1A1L): 0%
- %Inh (CSNK1A1): 14%
- %Inh (CSNK1D): 0%
- %Inh (CSNK1E): 7%
- %Inh (CSNK1G1): 0%
- %Inh (CSNK1G2): 9%
- %Inh (CSNK1G3): 0%
- %Inh (CSNK2A1; [2]): 25%
- %Inh (CSNK2A2; [2]): 53%
- %Inh (CTK): 0%

Structure (SMILES): COc1ccc(Nc2nccc(N3CCC(NC(=O)Nc4cccc(C(C)=O)c4)C3)n2)cc1 (centres unmarked) [GSK1379731]
- %Inh (CHEK1): 0%
- %Inh (CHEK2): 0%
- %Inh (CIT): 0%
- %Inh (CLK1): 5%
- %Inh (CLK2): 0%
- %Inh (CLK3): 5%
- %Inh (CLK4): 2%
- %Inh (CSF1R-autoinhibited): 0%
- %Inh (CSF1R): 0%
- %Inh (CSK): 0%
- %Inh (CSNK1A1L): 4%
- %Inh (CSNK1A1): 0%
- %Inh (CSNK1D): 0%
- %Inh (CSNK1E): 39%
- %Inh (CSNK1G1): 0%
- %Inh (CSNK1G2): 0%
- %Inh (CSNK1G3): 0%
- %Inh (CSNK2A1; [2]): 0%
- %Inh (CSNK2A2; [2]): 0%
- %Inh (CTK): 0%

Structure (SMILES): O=c1cc(N2CCOCC2)nc2n(Cc3cccc(F)c3)ccn12 [GSK2297430]
- %Inh (CHEK1): 0%
- %Inh (CHEK2): 0%
- %Inh (CIT): 26%
- %Inh (CLK1): 33%
- %Inh (CLK2): 0%
- %Inh (CLK3): 30%
- %Inh (CLK4): 45%
- %Inh (CSF1R-autoinhibited): 0%
- %Inh (CSF1R): 0%
- %Inh (CSK): 0%
- %Inh (CSNK1A1L): 18%
- %Inh (CSNK1A1): 20%
- %Inh (CSNK1D): 15%
- %Inh (CSNK1E): 35%
- %Inh (CSNK1G1): 9%
- %Inh (CSNK1G2): 1%
- %Inh (CSNK1G3): 13%
- %Inh (CSNK2A1; [2]): 0%
- %Inh (CSNK2A2; [2]): 0%
- %Inh (CTK): 0%

Structure (SMILES): COc1ccc(CNC(=O)NC2CCN(c3ccnc(Nc4ccc(OC)cc4)n3)C2)cc1 (centres unmarked) [GSK1379727]
- %Inh (CHEK1): 0%
- %Inh (CHEK2): 27%
- %Inh (CIT): 19%
- %Inh (CLK1): 19%
- %Inh (CLK2): 0%
- %Inh (CLK3): 0%
- %Inh (CLK4): 14%
- %Inh (CSF1R-autoinhibited): 16%
- %Inh (CSF1R): 0%
- %Inh (CSK): 0%
- %Inh (CSNK1A1L): 5%
- %Inh (CSNK1A1): 0%
- %Inh (CSNK1D): 0%
- %Inh (CSNK1E): 8%
- %Inh (CSNK1G1): 0%
- %Inh (CSNK1G2): 0%
- %Inh (CSNK1G3): 8%
- %Inh (CSNK2A1; [2]): 7%
- %Inh (CSNK2A2; [2]): 0%
- %Inh (CTK): 0%

Structure (SMILES): Cl.Oc1cccc(Nc2ccnc3cc(-c4ccncc4)ccc23)c1 [GW494601]
- %Inh (CHEK1): 0%
- %Inh (CHEK2): 42%
- %Inh (CIT): 68%
- %Inh (CLK1): 9%
- %Inh (CLK2): 0%
- %Inh (CLK3): 0%
- %Inh (CLK4): 33%
- %Inh (CSF1R-autoinhibited): 41%
- %Inh (CSF1R): 91.9%
- %Inh (CSK): 65%
- %Inh (CSNK1A1L): 42%
- %Inh (CSNK1A1): 55%
- %Inh (CSNK1D): 28%
- %Inh (CSNK1E): 45%
- %Inh (CSNK1G1): 40%
- %Inh (CSNK1G2): 0%
- %Inh (CSNK1G3): 22%
- %Inh (CSNK2A1; [2]): 0%
- %Inh (CSNK2A2; [2]): 0%
- %Inh (CTK): 0%

Structure (SMILES): Cl.Cl.Cl.Fc1ccc(-c2ncn(C3CCNCC3)c2-c2ccnc(Nc3ccccc3)n2)cc1 [SB-238039]
- %Inh (CHEK1): 0%
- %Inh (CHEK2; 1 µM): 0% and 39%
- %Inh (CIT; 1 µM): 99.5% and 97.5%
- %Inh (CLK1; 1 µM): 0% and 1%
- %Inh (CLK2): 0%
- %Inh (CLK3; 1 µM): 6% and 21%
- %Inh (CLK4; 1 µM): 37% and 14%
- %Inh (CSF1R-autoinhibited; 1 µM): 27% and 19%
- %Inh (CSF1R; 1 µM): 1% and 14%
- %Inh (CSK; 1 µM): 0% and 10%
- %Inh (CSNK1A1L): 98.9%
- %Inh (CSNK1A1): 97.7%
- %Inh (CSNK1D; 1 µM): 95.2% and 93.4%
- %Inh (CSNK1E): 99.9%
- %Inh (CSNK1G1; 1 µM): 78% and 75%
- %Inh (CSNK1G2; 1 µM): 99.5% and 98.9%
- %Inh (CSNK1G3; 1 µM): 99.2% and 96.6%
- %Inh (CSNK2A1; [1]): 0% and 19%
- %Inh (CSNK2A2; [1]): 0% and 25%
- %Inh (CTK; 1 µM): 40% and 1%

Structure (SMILES): Cc1cccc(Cn2ccn3c(=O)cc(N4CCOCC4)nc23)c1 [GSK2297542]
- %Inh (CHEK1): 13%
- %Inh (CHEK2): 4%
- %Inh (CIT): 23%
- %Inh (CLK1): 50%
- %Inh (CLK2): 20%
- %Inh (CLK3): 58%
- %Inh (CLK4): 45%
- %Inh (CSF1R-autoinhibited): 8%
- %Inh (CSF1R): 11%
- %Inh (CSK): 55%
- %Inh (CSNK1A1L): 18%
- %Inh (CSNK1A1): 19%
- %Inh (CSNK1D): 48%
- %Inh (CSNK1E): 55%
- %Inh (CSNK1G1): 27%
- %Inh (CSNK1G2): 16%
- %Inh (CSNK1G3): 25%
- %Inh (CSNK2A1; [2]): 2%
- %Inh (CSNK2A2; [2]): 22%
- %Inh (CTK): 0%
